# SW480 rerep – A quantitative high throughput screen for small molecules that induce DNA re-replication in SW480 colon adenocarcinoma cells | SW480 DNA re-replication, Hoechst DNA content imaging, 48 h | Potency, µM (highest dose often 46.1 µM), without a hit: top-dose re-replication activation, usual class: activators | actives 1.8% (n = 340,000); also: potency is read from the fitted curve at half-maximal effect; % of control where 0% means no effect; nearly all actives have a fitted effect of over 55% in size
#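 Treated cells incubate 48 hr (37 C, 5% CO2), are stained 40 min with Hoechst, and nuclear fluorescence is enumerated; a rise in nuclei with high DNA signal marks re-replication.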
# VP16 counter – VP16 counterscreen qHTS for inhibitors of ROR gamma transcriptional activity. Drosophila S2 Gal4-VP16 UAS-luciferase, luminescence, 20 h. Potency, µM (titrated, usually from 53.6 µM), without a hit: top-dose activity, negative = inhibition, usual class: inhibitors. actives 3.5% (n = 310,000). AID 2546, 2010;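 also: Gal4-VP16 expression switched on by copper sulfate through the metallothionein promoter; potency is read from the fitted curve at half-maximal effect; % is scaled to controls: 0 for no effect and ±100 for the full control effect; nearly all actives have a fitted effect of over 50% in size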
# RORg inh – qHTS for inhibitors of ROR gamma transcriptional activity; Drosophila S2 Gal4-RORgamma UAS-luciferase reporter, 20 h; Nuclear receptor ROR-gamma (Mus musculus), P51450; actives 5.4% (n = 310,000); Potency, µM (series often up to 53.6 µM), for inactives: top-dose activity change, negative = inhibition, most hits filed as inhibitors; also: potency is read from the fitted curve at half-maximal effect; % is scaled to controls: 0 for no effect and ±100 for the full control effect; nearly all actives have a fitted effect of over 60% in size
# Target sequence (P51450 whole entry, looked up, the tested form may be a part): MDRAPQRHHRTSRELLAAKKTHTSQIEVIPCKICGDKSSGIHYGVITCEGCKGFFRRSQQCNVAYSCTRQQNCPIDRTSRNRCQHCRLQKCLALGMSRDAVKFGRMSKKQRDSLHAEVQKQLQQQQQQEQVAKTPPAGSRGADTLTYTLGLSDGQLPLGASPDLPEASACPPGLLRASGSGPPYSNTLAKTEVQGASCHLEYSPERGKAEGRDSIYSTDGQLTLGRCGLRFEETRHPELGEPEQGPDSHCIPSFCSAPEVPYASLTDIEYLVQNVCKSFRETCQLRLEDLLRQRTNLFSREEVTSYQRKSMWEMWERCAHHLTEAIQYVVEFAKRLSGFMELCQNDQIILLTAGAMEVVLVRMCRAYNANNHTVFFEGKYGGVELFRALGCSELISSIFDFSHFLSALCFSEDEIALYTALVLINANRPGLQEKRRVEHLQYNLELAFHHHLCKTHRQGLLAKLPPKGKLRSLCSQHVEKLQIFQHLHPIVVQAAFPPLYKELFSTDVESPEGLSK
#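 Schneider cells (Drosophila), stable Gal4 DBD–ROR gamma + UAS-luc; 1 hr cmpd preincubation; Cu2+ induction 700 uM final; 20 hr ambient; luminescence.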
# MCF10A rereplic – A quantitative high throughput screen for small molecules that induce DNA re-replication in MCF 10a normal breast cells; MCF 10A DNA re-replication, Hoechst nuclear intensity, 48 h; Potency, µM (top dose mostly 46.1 µM), for the others: at the highest dose activity, positive = re-replication, hits mostly activators; actives 2.9% (n = 350,000); AID 624296, 2012; also: potency is read from the fitted curve at half-maximal effect; % of control where 0% means no effect; nearly all actives have a fitted effect of over 50% in size
# IL1B secr inh – qHTS for Inhibitors of Inflammasome Signaling: IL-1-beta AlphaLISA Primary Screen. THP-1 LPS/ATP IL-1B secretion, AlphaLISA, 16 h; active compounds read low. actives 4.7% (n = 360,000). AID 743279, 2014. activity change, % at 57.5 µM; in the data active = activity change below about -50%; inconclusive = mostly about -30% to -49%; also: % is scaled to controls: 0 for no effect and ±100 for the full control effect
#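 THP-1 cells pretreated 1 hr with compounds (up to 57.5 uM final), then stimulated with LPS (250 ng/mL final) plus ATP (1.25 mM final); secreted IL-1B measured by AlphaLISA after 16 hr, decreased signal indicating inhibition.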
# The depositor's hits bear a star; ? = inconclusive; · = not tested or not shown; [ ] = remark or other dose. Compounds with a hit are over-represented: about 11% of the library has one in this group of screens. Unless noted, calls follow the shape of the dose curve; as a rule, active = well fitted curve in the direction sought with a large enough effect; inconclusive = small, poorly fitted or top-dose-only effect, or another doubt; inactive = no such curve, though single readings can be large; an effect the other way counts as inactive or inconclusive.
SMILES,SW480 rerep,VP16 counter,RORg inh,MCF10A rereplic,IL1B secr inh
COc1cccc(-c2ccc3c(c2)O[C@@H](CN(C)Cc2cncnc2)[C@@H](C)CN([C@H](C)CO)S3(=O)=O)c1,·,·,·,·,0.9
COc1ccccc1/C=C/C=N/N1CCN(Cc2ccccc2)CC1,-2.8%,?,8.7%,-0.5%,-2.5
CC(C)C[C@H](NC(=O)c1[nH]cnc1C(=O)N[C@@H](C)c1ccccc1)C(=O)OC(C)(C)C,7.0%,0.631µM*,0.631µM*,?,-4.1
COc1ccccc1C(=O)NCCCCNC(=O)c1ccccc1OC,-12.0%,·,·,-1.5%,9.7
CN(C(=S)Nc1cccnc1)c1ccc(O)cc1,-3.4%,-20.0%,31.9%,2.4%,5.3
Cc1ccccc1-c1n[nH]c(=S)n1Cc1ccccc1,-4.5%,-2.7%,2.0%,7.4%,-8.7
CCOc1ccccc1NC(=O)C1COc2ccccc2O1 (centres undefined),13.9%,-0.4%,?,6.2%,17.8
Cc1cc(NC(=O)CS(=O)(=O)c2cn(Cc3cccc(F)c3)c3ccccc23)no1,-0.4%,-8.4%,-3.1%,15.2%,-55.0*
Cc1ccc(C(=O)NCCC2=CCCCC2)cc1S(=O)(=O)N1CCCCC1,?,·,·,?,-57.8*
O=C(CSc1nc2c(sc3ccccc32)c(=O)n1CCCN1CCCC1)NCc1ccccc1,18.1%,-12.5%,-13.3%,?,-99.6*
COc1ccc(NC(=O)N(CCN2CCCC2)Cc2cc3cc(OC)c(OC)cc3[nH]c2=O)cc1,1.8%,-0.5%,12.5%,?,-7.9
COc1cc(/C=N/n2c(-c3ccc4c(c3)NC(=O)CO4)csc2=Nc2cccc(C)c2)ccc1O,?,?,?,23.1µM*,?
COC(=O)/C=C\C(C#N)(C#N)N=Cc1ccc(OC)cc1,6.51µM*,·,·,13µM*,0.0
COc1cccc(-c2cc(CNC(=O)[C@H]3O[C@@H](n4cnc5c(N)ncnc54)[C@H](O)[C@@H]3O)no2)c1,·,·,·,·,-14.8
N#C/C(=C\c1cc([N+](=O)[O-])ccc1Cl)C(N)=O,8.2µM*,-7.7%,-40.2%,20.6µM*,-88.8*
CC(C)(C)OC(=O)[C@H](Cc1ccccc1)NC(=O)c1nc[nH]c1C(=O)NCC(=O)OCc1ccccc1,-0.9%,?,?,14.6%,-4.6
O=C(CCN1C(=O)/C(=C/c2ccccc2)SC1=S)NNC(=O)c1ccncc1,-5.3%,-7.5%,-6.4%,13.4%,-14.4
Cc1cccc2cc3c(NC(=O)C(C)(C)C)nn(CC(C)C)c3nc12,20.6µM*,3.4%,1.8%,?,67.6
Cc1cccc(C)c1NC(=O)C1(C)CSCC(=O)N1CCCn1ccnc1 (centres undefined),·,·,·,·,-10.2
COC(=O)CSc1nc2ccc(C)cc2[nH]1,-3.0%,3.6%,8.4%,-1.7%,4.0
CCOc1cc(NC(=S)NCC2CCCO2)c(OCC)cc1NC(=O)C1CC1 (centres undefined),?,9.8%,11.2µM*,?,-7.0
CCn1c(SCC(=O)N2CCC(C)CC2)nc2c(c1=O)SCC2,-4.3%,9.8%,?,11.6%,20.4
Cc1ccc(-c2c(C(=O)N/N=C/c3ccc(C)o3)nnn2-c2nonc2N)cc1,-7.0%,11.2µM*,7.94µM*,0.8%,-0.3
Cc1ccc(O)c(C2=NNC(O)(C(F)(F)F)C2)c1 (centres undefined),0.6%[9.22 µM],-23.0%,0.0%,4.3%,-9.0
COc1cccc(NC(=S)N2CCC(Cc3ccccc3)CC2)c1,-5.3%,17.8µM*,7.08µM*,10.7%,-22.7
SMILES,SW480 rerep,VP16 counter,RORg inh,MCF10A rereplic,IL1B secr inh
O=C(NCC(F)(F)F)c1cc2c(c(-c3cccc(-c4ccccc4F)c3)n1)[C@H](CCO)N(C(=O)CC1CC1)C2,·,·,·,·,-23.5
Cc1ccccc1C(=O)N1CCN(c2ccc(NC(=O)c3ccc4c(c3)OCO4)cc2)CC1,-3.4%,-5.5%,?,?,-131.5*
CN(CC(O)COC(c1ccccc1)c1ccccc1)C1CCCCC1 (centres undefined),-0.1%,1.6%,22.2%,?,-83.5*
CC1CCCCN1C(=O)COC(=O)C1CCN(S(=O)(=O)c2ccc3c(c2)OCCO3)CC1 (centres undefined),0.5%,·,·,11.7%,10.0
COc1cc(/C=C2\CCC(C3CCCC3)C2=O)cc(OC)c1OC (centres undefined),-4.7%,2.0%,33.1%,21.6%,19.0
CCC(CC)c1nn2c(N)c(/C=C3\C(C)=Nc4ccccc43)c(=O)nc2s1,-5.8%,3.6%,-3.9%,23.1µM*,·
COc1cc(/C=C2\CC(C(C)(C)C)C/C(=C\c3cc(OC)c(OC)c(OC)c3)C2=O)cc(OC)c1OC (centres undefined),7.31µM*,-13.1%,?,3.26µM*,-97.8*
COc1ccc(N2CCN(C(=O)c3ccccc3Br)CC2)c([N+](=O)[O-])c1,-0.5%,-16.6%,-1.0%,13.0%,-61.2*
Cc1ccc(C(=O)/C=C/c2cn(CN3CCN(C)CC3)c3ccccc23)cc1,18.4µM*,?,-31.3%,18.4µM*,-55.0*
CC(C)(C)c1ccc(C(=O)NC(=S)NNC(=O)COc2ccccc2)cc1,-13.6%,2.82µM*,2.51µM*,20.5%,78.1
COc1ccc(-c2cc3nc(-c4ccccc4)cc(N4CCCC(O)C4)n3n2)cc1 (centres undefined),?,-24.2%,3.6%,20.6µM*,?
CC(C)(C)OC(=O)N(Cc1ccccc1)Cc1cccc(OCc2cccc(NC(=O)c3ccccc3)c2)c1,-56.9%,·,·,0.291µM*,-4.8
CCCCC(CC)COC(=O)CC(C(=O)OCC(CC)CCCC)S(=O)(=O)O (centres undefined),-5.7%,-5.8%,1.2%,?,·
CCN(C(=O)CSc1nc2ccc([N+](=O)[O-])cc2s1)c1c(N)n(Cc2ccccc2)c(=O)[nH]c1=O,0.9%,·,·,13.5%,-22.9
Oc1ccc(N=C/C=C/c2cccc(Br)c2)cc1-c1nc2ccccc2s1,?,7.94µM*,?,?,-14.9
CCOC(=O)C1=C(c2ccccc2)N=c2s/c(=C\c3cccc(O)c3)c(=O)n2C1c1cccs1 (centres undefined),?,-25.6%,33.5%,?,-75.0*
Cc1nn(CCC(=O)NNC(=S)Nc2ccc([N+](=O)[O-])cc2)c(C)c1[N+](=O)[O-],1.0%,-1.3%,-16.8%,-3.7%,27.8
NC(=O)NC(Cc1ccccc1)C(=O)NCCCSc1ccccc1 (centres undefined),-2.5%,2.3%,-0.2%,6.4%,27.8
